# The list is not random: actives were taken first. Their share in the collection is about 8.7%.
# VACV Venus inh = vaccinia inhibition (Venus reporter). Vaccinia virus Venus reporter expression, fluorescence. Potency, µM (doses to about 36.5 µM), for the others: at the top dose activity change, negative = inhibition, hits mostly inhibitors. hit rate 0.46% among 330,000; calls by dose curve; tested in A549 cells; note: nearly all actives have a fitted effect of over 30% in size
# Pf growth 48h = P. falciparum growth inhibition at 48 hours (one generation) | P. falciparum luciferase growth in erythrocytes, 48 h | Potency, µM (doses to about 28.7 µM), inactives show at the highest dose activity change, negative = inhibition, actives largely listed as inhibitors | hit rate 5.9% among 310,000
#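 A one-generation exposure of luciferase-tagged malaria parasites in RPMI 1640/Albumax erythrocyte culture, 37 C and 5% CO2. Inhibition is inferred from decreased luminescence after adding detection reagent.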
# AMA1-RON2 inh = inhibitors of Plasmodium falciparum AMA1-RON2 interaction | hit rate 0.2% among 360,000 | Potency, µM (highest dose often 58.2 µM), for the others: at the top dose activity change, negative = inhibition, actives largely listed as inhibitors | AlphaScreen AMA1-biotinylated RON2 peptide binding;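 note: 0% = vehicle wells and -100% = peptide control; nearly all actives have a fitted effect of over 45% in size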
#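 AMA1 (3D7) with his tag at 25 nM final met compounds first, then biotinylated RON2 peptide at 25 nM; detection used donor plus acceptor beads, 10 µg/mL apiece, read by AlphaScreen after 30 min at room temperature.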
# Pf growth 96h = P. falciparum growth inhibition at 96 hours; Potency, µM (series often up to 28.7 µM), for the others: at the highest dose activity change, negative = inhibition, actives largely listed as inhibitors; P. falciparum luciferase reporter growth, 96 h; hit rate 6.9% among 320,000
#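 Delayed-death screen, second-generation endpoint: infected erythrocytes, 2% hematocrit, 0.05% parasitemia final; 96 hours at 37 C, 5% CO2; luciferase detection reagent; luminescence decrease equals reduced growth.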
# Vaccinia mCherry = vaccinia inhibition (mCherry reporter); Potency, µM (series often up to 36.5 µM), for inactives: at the top dose activity change, negative = inhibition, usual class: inhibitors; hit rate 0.63% among 310,000; Vaccinia virus mCherry reporter infection, fluorescence; calls by dose curve; tested in A549 cells; note: nearly all actives have a fitted effect of over 35% in size
# * marks the source's active call; other numbers are inactive results; i = inactive; ? = inconclusive; nt = no result shown; [ ] = dose if it differs, or a comment. Unless noted, calls come from the whole dose curve; as a rule, active = well fitted curve in the direction sought with a large enough effect; inconclusive = small, poorly fitted or top-dose-only effect, or another doubt; inactive = no such curve, though single readings can be large; an effect the other way counts as inactive or inconclusive. Unless noted, % is set by controls: 0 for no effect and ±100 for the full control effect; potency is the fitted concentration of half-maximal effect.
SMILES,VACV Venus inh,Pf growth 48h,AMA1-RON2 inh,Pf growth 96h,Vaccinia mCherry
Cc1cccc(COCC(CC(C)C)N2CCN(C(=O)c3ccc(C(C)(C)C)cc3)CCC2=O)c1 (stereo not drawn),?,7.4µM*,-7%,?,?
COc1cccc(NC(=O)c2ccc(N3C(=O)C4CC=CCC4C3=O)cc2)c1 (stereo not drawn),nt,nt,-1%,nt,nt
Cc1cccc(C)c1-n1ncc(C(=O)NCCCN2CCC(C)CC2)c1C1CCN(C(=O)OC(C)(C)C)CC1,-17%,nt,nt,nt,-16%
Cc1cc(C)c(NC(=O)CSc2nc(C)cc(C)c2C#N)c(C)c1,-8%,nt,nt,nt,-5%
CO[C@H]1C[C@@H]2CC[C@@H](C)[C@@](O)(O2)C(=O)C(=O)N2CCCC[C@H]2C(=O)O[C@H](C(C)C[C@H]2CC[C@@H](O)[C@H](OC)C2)CC(=O)[C@H](C)/C=C(\C)[C@@H](O)[C@@H](OC)C(=O)[C@H](C)C[C@H](C)/C=C/C=C/C=C/1C (stereo partly drawn),-30%[20.9 µM],nt,nt,nt,-17%[20.9 µM]
CO/N=C/C(c1ncc(C(F)(F)F)cc1Cl)S(=O)(=O)c1ccccc1 (stereo not drawn),-18%,10µM*,7%,9.3µM*,-15%
Cc1ncc2c(c1CNC(=O)c1ccc3c(c1)OCO3)CCN(C(=O)c1csc3c1CCCC3)C2,-6%,nt,nt,nt,-15%
CN(CC(=O)Nc1cc(S(=O)(=O)N2CCCC2)ccc1Cl)Cc1nc2ccccc2c(=O)[nH]1,nt,nt,129%,nt,nt
COc1ccccc1C(=O)NCCSc1c(C)[nH]c2ccccc12,-24%,nt,nt,nt,i
c1ccc(-c2ccc(C3=Nn4c(nnc4-c4cc(-c5ccccc5)n[nH]4)SC3)cc2)cc1,nt,?,-7%,12µM*,nt
Cc1cc(C)cc(OCC(=O)Nc2nc(-c3cccnc3)cs2)c1,nt,?,-1%,15µM*,nt
CCc1ccc(S(=O)(=O)/N=C2\C=CC(=O)c3ccccc32)cc1,nt,2.3µM*,nt,?,nt
Nc1ccc(C(=O)N/N=C/c2cn(Cc3ccc(F)cc3)c3ccccc23)cc1,-13%,6%,21%,?,-12%
O=C(CSc1nc2c(c(=O)[nH]1)CCC2)Nc1cccc(Cl)c1,nt,-8%,-3%,-14%,nt
CS(=O)(=O)c1cccc(C(=O)NC(c2ccccc2)c2ccccc2)c1,-23%,6%,19%,2%[5.75 µM],nt
CCN1C(=O)/C(=C/c2cccs2)SC1=Nc1ccc(OC)cc1,-7%,-22%,-2%,4.7µM*,nt
CCOc1ccc(C(=O)NCC(=O)NCCCSc2ccccc2)cc1OCC,-3%,-15%,5%,15µM*,-13%
COc1ccc(CNC(=O)C(OC(=O)c2ccco2)c2ccccc2F)cc1 (stereo not drawn),-14%,58%,6%,-10%,-17%
COc1ccccc1NC(=O)Cn1c(=O)n(Cc2nc(C)no2)c(=O)c2cc3c(cc21)OCO3,-6%,nt,nt,nt,-2%
CCCCNC(=O)c1cc2c(=O)n(CC)c3ccccc3c2s1,-2%,2%[0.00184 µM],-4%,6.6µM*,i
Cc1cccc(/C=N/NC(=O)c2ccccc2OCc2cccc(Br)c2)n1,-14%,15µM*,29%,?,?
O=C(Nc1ccnn1C1CCN(CCCc2ccccc2)CC1)c1ccccc1,-15%,-30%,-5%,21%,i
O=C(NCc1ccccc1Cl)c1cc(=O)[nH]c2ccc(S(=O)(=O)N3CCCCC3)cc12,-3%,nt,nt,nt,i
CCCC12CN3CC(C)(CN(C1)C3c1cn(CC)c3ccccc13)C2=O (stereo not drawn),-7%,nt,nt,nt,0%
COC(=O)c1ccc(N2CCN(S(=O)(=O)c3ccc(Br)cc3)CC2)c([N+](=O)[O-])c1,nt,?,-22%,?,nt
SMILES,VACV Venus inh,Pf growth 48h,AMA1-RON2 inh,Pf growth 96h,Vaccinia mCherry
CCOC(=O)C1(Cc2cccc(OC)c2)CCN(Cc2cccc(OC)c2OC)CC1,-1%,?,-19%,?,-22%
O=C(c1cccs1)c1coc2ccc(O)c(CN(CCO)CCO)c12,nt,nt,15%,2.1µM*,nt
Cc1[nH]c2ccccc2c1C(=O)COC(=O)Cn1c(C(F)(F)F)nc2ccccc21,-13%,9%,2%,-18%,i
COc1cc(OC)c(C(=O)/C=C/c2ccc(OCc3ccccc3)c(OC)c2)c(OC)c1,?,?,-15%,?,?
Nc1nonc1C(=O)NCCNCc1cc(Br)ccc1OCc1ccc(F)cc1,nt,?,-6%,1%,nt
CC(=O)N(Cc1cc2c(C)cc(C)cc2[nH]c1=O)C1CCCCC1,?,?,-1%,nt,nt
COc1ccc(-c2nnc(SCC(=O)c3ccc(C)o3)o2)cc1,?,28%,7%,4%,28µM*
CC(CCc1ccc(O)cc1)NC(c1ccccc1)c1ccc(Cl)cc1 (stereo not drawn),?,9.3µM*,-6%,?,-27%
CCN(CCn1cccn1)C(=O)c1cccc(OC2CCN(S(C)(=O)=O)CC2)c1,0%,88%,6%,10µM*,-10%
COC1=C(C)C(=O)C2=C(C1=O)C(CO)N1C(C#N)C3CC4C(C1C2N1CCOC41)N3C (stereo not drawn),?,nt,30%,nt,?
COc1ccc(NC(=O)CCS(=O)(=O)c2cc3c4c(c2)CCN4C(=O)CC3)cc1OC,-6%,nt,nt,nt,-5%
COc1ccc(Cn2c(=N)c(C(=O)NC3CCCCC3)cc3c(=O)n4ccccc4nc32)cc1,nt,4.7µM*,-3%,1.9µM*,nt
N#CC1=C(N)NC(SCC(=O)c2ccc(Br)cc2)=C(C#N)C12CCCCC2,-29%,?,-4%,15µM*,?
Cc1ccc2c(=O)cc(C(=O)Nc3sc4c(c3C(=O)NCc3ccccc3)CCCC4)oc2c1C,3%,nt,nt,nt,-1%
O=c1ccc(-c2ccc(S(=O)(=O)NCC3CCN(Cc4ccccc4F)CC3)s2)n[nH]1,nt,?,-4%,2.9µM*,nt
O=C(CCN1C(=O)/C(=C/c2ccccc2Cl)SC1=S)NC1CCS(=O)(=O)C1 (stereo not drawn),nt,4%,7%,?,nt
Cc1ccc(C)c(-n2nnnc2SCC(=O)Nc2cccc(-c3nnc4n3CCCCC4)c2)c1,nt,9.3µM*,-9%,?,nt
O=C(N/N=C/c1ccncc1)c1ccccc1OCc1ccc(Br)cc1,?,-62%,-1%,1.9µM*,?
Cc1c(CN2CCc3c([nH]c4ccccc34)C2C2CCCCC2)cnn1C (stereo not drawn),-29%,?,-16%,5.9µM*,?
CCOC(=O)c1c(C)[nH]c(C)c1C(=O)CSc1nc2ccccc2n1CC,-4%,14%,-7%,?,-11%
CCOC(=O)c1cnc2ccc(OC)cc2c1NCCc1ccc(OC)c(OC)c1,?,2.6µM*,16%,?,?
CCOC(=O)N1CCN(c2c(N3CCN(C(=O)OCC)CC3)c(=O)c2=O)CC1,nt,8%,15%,4%,nt
CC(=O)c1cccc(NC(=O)c2ccc3c(c2)CCN3S(=O)(=O)c2ccccc2)c1,-20%,?,6%,12µM*,-24%
COc1ccccc1CN1CCN(C2CCN(C(=O)Nc3ccccc3)CC2)C(=O)C1=O,5%,nt,nt,nt,3%
